Laboratory results taken from PubChem BioAssay (NCI).
About 83,000 compounds went through this panel and 20% of them were active in at least one assay; those are over-represented in the sample as a whole.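 Method: cells in 96-well plates; compound added at one concentration; 48 h incubation; percent growth measured; values under 10 scored active.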 A number with no mark means an inactive call. Active and inactive are the calls of the source.

Legend:
Test in all cases: NCI-60 one-dose screen, 48 h (100 = growth as untreated, 0 = no growth, -100 = all killed)
Settings in all cases: 10 µM unless noted
[1] = system: DU-145 prostate
[2] = system: K-562 leukemia
[3] = system: MALME-3M melanoma
[4] = system: MDA-MB-231 breast
[5] = system: RXF 393 renal
[6] = system: SF-268 CNS
[7] = system: SF-539 CNS
[8] = system: UACC-257 melanoma
[9] = system: M14 melanoma

| Compound | growth [1] | growth [2] | growth [3] | growth [4] | growth [5] | growth [6] | growth [7] | growth [8] | growth [9] |
| --- | --- | --- | --- | --- | --- | --- | --- | --- | --- |
| O=C(C(Br)C(Br)c1ccccc1)C(Br)C(Br)c1ccccc1 (stereo unspecified) | -26.4% (active) | -17.5% (active) | -69.5% (active) | -16.5% (active) | -85.1% (active) | -1.83% (active) | -42.5% (active) | -67.3% (active) | 1.62% (active) |
| Oc1c(-c2cc(C(F)(F)F)[nH]n2)cc(Cl)c(OCc2ccc(Cl)cc2)c1-c1ccc(Cl)c(C(F)(F)F)c1 | 10.2% | 5.9% (active) | -30.5% (active) | -5.89% (active) | -24.7% (active) | -5.51% (active) | -11.6% (active) | -2.82% (active) | -21% (active) |
| O=[N+]([O-])c1cccc([I+]c2ccccc2)c1 | 58.5% | 27.3% | 49.4% | 83.2% | 72.4% | 50.1% | 65.6% | 80.1% | 56.6% |
| CC1=NC(c2ccc(Cl)cc2)C2=C(N1)/C(=C/c1ccc(Cl)cc1)CCC2 (stereo unspecified) | 105% | 76.6% | 96.4% | 107% | 90.8% | 99.3% | 103% | 93.7% | 65.3% |
| Cc1cc(NC(=O)C2c3ccccc3C(=O)N(CC(C)C)C2c2cccs2)no1 (stereo unspecified) | -9.63% (active) | 3.46% (active) | -62.1% (active) | -14.2% (active) | -88.3% (active) | 27.8% | 18.2% | -8.81% (active) | 1% (active) |
| C=CCn1c(SCC(=O)Nc2ccc(/C(C)=N\O)cc2)nnc1-c1cc(-c2ccccc2)nc2ccccc12 | 75% | 27.6% | 96.3% | 58.3% | 68.8% | 62.8% | 50.6% | 75.6% | 34% |
| CSC1=NC(=Nc2c(C)cccc2C)C2(CCC(C(C)(C)C)CC2)N1c1ccc(Cl)cc1 (stereo unspecified) | 40.3% | 17.7% | 38.5% | 61.8% | 38% | 42.8% | 46.5% | 54.1% | 49.5% |
| Oc1[nH]c2ccc(Cl)cc2c1/C=c1/ccc2c(c1)N=C(c1ccc(F)cc1)N=2 | 86.3% | 16.4% | -3.95% (active) | 63.1% | 63.4% | 77.2% | 92.2% | 70.1% | 30.4% |
| Cc1ccc(N2C3c4ccccc4N(S(=O)(=O)c4ccc(C)cc4)C2c2ccccc2N3S(=O)(=O)c2ccc(C)cc2)cc1 | 104% | 90.4% | 97.9% | 94.3% | 121% | 107% | 95.4% | 102% | 110% |
| CCOC(=O)C(Nc1ccccc1)C(=O)OCC | 122% | 92.4% | 93.2% | 105% | 114% | 122% | 111% | 112% | 103% |
| FC(F)(F)C1=NNC(c2ccc3ccccc3c2)=NN1 | 104% | 95.2% | 107% | 81.9% | 123% | 100% | 93.9% | 104% | 98.3% |
| COC1CC(N)C2OC(c3ccccc3)OCC2O1 (stereo unspecified) | 115% | 93.9% | 106% | 98.3% | 115% | 108% | 101% | 95.4% | 107% |
| CC(=O)c1ccc(-n2c(-c3cc(-c4ccsc4)n[nH]3)n[nH]c2=S)cc1 | 110% | 105% | 106% | 105% | 106% | 107% | 97.5% | 101% | 97.8% |
| CNCCCNc1ccnc2cc(Cl)ccc12 | -5.31% (active) | 2.22% (active) | -90.3% (active) | -33.8% (active) | -63.3% (active) | -29.5% (active) | -66.7% (active) | -87.5% (active) | -32.6% (active) |
